Outcome and AC50 data for five compounds are collected here from PubChem BioAssay (EPA / NIEHS).

Several values for one entry are separate records, joined by “and”; a condition that tells them apart may be missing. Equal values may be shown once. Inconclusive results are not listed. Some structures have more than one record in an assay (separate samples or runs), and their calls can disagree. Activity calls are given as the source filed them. The calls were made as follows, unless noted: active = hit-call score of the fitted dose curve at least 0.9, where 1 is the maximum; inconclusive = response in the unintended direction; inactive = score below 0.9.

Read-out in assay [1]: X-box binding protein 1 (XBP1), XBP1 (gene 7494)
The experiment in a line: LTEA_HepaRG_XBP1: Life Technologies and Expression Analysis (LTEA) Assay for X-box binding protein 1 (XBP1) using HepaRG (AID 2283540; active = hit-call score of the fitted dose curve at least 0.9, where 1 is the maximum; inactive = score below 0.9). Particulars: mRNA level, 48 h; actives raise or lower the signal. The gist of the method: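 Differentiated human HepaRG cells in serum-free induction medium were exposed in duplicate for 48 h to eight half-log concentrations up to 100 uM in 0.5% DMSO. XBP1 mRNA was quantified by qRT-PCR, normalised to ACTB, GAPDH and POLR2A, with bidirectional fitting against DMSO.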

The nature of assay [2]: LTEA_HepaRG_LDH_cytotoxicity: Cytotoxicity Assessment in the Life Technologies and Expression Analysis (LTEA) Assay (AID 2283563).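 As to AC50: LDH activity released into spent culture medium as a marker of cell death.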 A digest of the protocol:
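Differentiated human HepaRG cells, plated 48 h beforehand, were switched to serum-free induction medium and exposed for 48 h to eight half-log concentrations (top 100 uM) in 0.5% DMSO. LDH was measured in spent medium; activity was fitted relative to DMSO vehicle.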

Assay [3] can be described thus: TOX21_p53_BLA_p2_viability: Viability Assessment in the Tox21 HCT-116 p53 Agonism Beta-lactamase Assay, Phase 2 (AID 2283591).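 Also: compound exposure lasted 16 h at 37 °C; actives lower the ATP signal meaning cytotoxicity.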 The gist of the method:
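HCT-116 p53-bla cells (4000/well) rested 5 h at 37C, then received compounds in DMSO (217-fold dilution) for 16 h at 37C, 5% CO2. After the CCF4 read, CellTiter-Glo was added; ATP luminescence was read after 30 min at room temperature.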

In assay [4] the target is Cellular tumor antigen p53 (Homo sapiens) (UniProt P04637). The experiment in a line: TOX21_p53_BLA_p2_ratio: Tox21 HCT-116 p53 Agonism Beta-lactamase Assay, Ratio, Phase 2 (AID 2283592). The gist of the method:
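HCT116 cells carrying a p53-responsive beta-lactamase reporter were plated, incubated 5 h at 37C, then dosed with compounds in DMSO (217-fold dilution) for 16 h. CCF4-AM substrate was added for 2 h at room temperature; the 460/530 nm emission ratio gave gain-of-signal activity relative to DMSO.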

Assay [5] is described as follows: TOX21_p53_BLA_p3_viability: Viability Assessment in the Tox21 HCT-116 p53 Agonism Beta-lactamase Assay, Phase 3 (AID 2283593).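 Also: cells exposed to compound for 16 h before reading.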 The gist of the method:
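HCT-116 cells (4000/well) rested 5 h at 37C, then got DMSO compounds by pin tool (217-fold dilution) for 16 h at 37C, 5% CO2. After the bla read, CellTiter-Glo was added and luminescence read at 30 min, room temperature.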

Assay [6] concerns the target Cellular tumor antigen p53 (Homo sapiens) (UniProt P04637). The experiment in a line: TOX21_p53_BLA_p3_ratio: Tox21 HCT-116 p53 Agonism Beta-lactamase Assay, Ratio, Phase 3 (AID 2283596). The gist of the method: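 HCT116 p53-bla cells (4000/well) given compound in DMSO (217-fold dilution) after 5 h, incubated 16 h at 37C. CCF4-AM substrate 2 h at room temperature; 460/530 nm emission ratio, gain fitted against DMSO.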

Assay [7] can be described thus: TOX21_p53_BLA_p4_viability: Viability Assessment in the Tox21 HCT-116 p53 Agonism Beta-lactamase Assay, Phase 4 (AID 2283597).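 Also: hits lower the luminescence signal meaning cytotoxicity.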 A digest of the protocol: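 HCT116 p53-bla cells (4000/well) rested 5 h at 37C, then received compounds in DMSO (217-fold dilution) for 16 h at 37C, 5% CO2. CellTiter-Glo was added after the CCF4-AM read, and luminescence was read after 30 min at room temperature.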

Assay [8] deals with Cellular tumor antigen p53 (Homo sapiens) (UniProt P04637). As to the kind of experiment: TOX21_p53_BLA_p5_ratio: Tox21 HCT-116 p53 Agonism Beta-lactamase Assay, Ratio, Phase 5 (AID 2283599). The gist of the method: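 HCT-116 cells carrying a p53-inducible beta-lactamase reporter were seeded at 4000 cells/well and dosed after 5 h with compound in DMSO (217-fold dilution). After 16 h at 37C, CCF4-AM substrate was added for 2 h, and the 460/530 nm emission ratio was scored as gain-of-signal versus DMSO.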
Cellular tumor antigen p53 (Homo sapiens), sequence (P04637 whole entry, looked up): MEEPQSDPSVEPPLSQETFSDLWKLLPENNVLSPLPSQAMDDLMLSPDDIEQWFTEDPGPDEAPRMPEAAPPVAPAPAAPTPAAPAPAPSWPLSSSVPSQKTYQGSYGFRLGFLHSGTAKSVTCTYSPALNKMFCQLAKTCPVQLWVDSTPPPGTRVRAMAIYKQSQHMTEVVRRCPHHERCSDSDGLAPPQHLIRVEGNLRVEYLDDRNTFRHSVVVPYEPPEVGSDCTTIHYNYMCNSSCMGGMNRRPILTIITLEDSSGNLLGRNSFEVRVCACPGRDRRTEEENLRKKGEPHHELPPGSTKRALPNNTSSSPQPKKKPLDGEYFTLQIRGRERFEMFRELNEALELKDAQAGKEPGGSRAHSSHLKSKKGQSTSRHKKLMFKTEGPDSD

Assay [9] in a line: TOX21_p53_BLA_p5_viability: Viability Assessment in the Tox21 HCT-116 p53 Agonism Beta-lactamase Assay, Phase 5 (AID 2283600). A digest of the protocol: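 Cells were plated at 4000/well, rested 5 h at 37C, then given compounds in DMSO (217-fold dilution) for 16 h at 37C, 5% CO2. Following the CCF4-AM beta-lactamase read, CellTiter-Glo was added and luminescence was read after 30 min at room temperature.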

For assay [10], the target named is Cellular tumor antigen p53 (Homo sapiens) (UniProt P04637). As to the kind of experiment: TOX21_p53_BLA_p4_ratio: Tox21 HCT-116 p53 Agonism Beta-lactamase Assay, Ratio, Phase 4 (AID 2283601). The gist of the method: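 HCT116 cells carrying an inducible beta-lactamase reporter were plated at 4000 cells/well, rested 5 h, then exposed to compounds in DMSO (217-fold dilution) for 16 h at 37C. CCF4-AM substrate was loaded 2 h at room temperature; 460/530 nm emission ratio scored gain-of-signal versus DMSO.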

The nature of assay [11]: Tanguay_ZF_120hpf_YSE_legacy: (Legacy) Oregon State University Tanguay Lab 120 Hour Post-fertilization zebrafish Assay for Yolk Sac Edema (AID 2283634).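 As to AC50: actives raise the incidence of yolk sac edema above the DMSO baseline.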 The gist of the method: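 Tropical 5D wild-type embryos, dechorionated with pronase at 4 hpf, were exposed singly from 6 hpf to 120 hpf under static, sealed, dark conditions at 28C with 0.64% DMSO final. Yolk sac edema was scored present/absent by brightfield microscopy.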

The nature of assay [12]: Tanguay_ZF_120hpf_AXIS_legacy: (Legacy) Oregon State University Tanguay Lab 120 Hour Post-fertilization zebrafish Assay for Body Axis Malformation (AID 2283635).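 As to AC50: potency for an increased fraction of larvae scored with body axis malformation.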 A digest of the protocol: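 Tropical 5D wild-type zebrafish embryos, dechorionated with pronase at 4 hpf, were placed singly in wells at 6 hpf and exposed statically to test chemical (0.64% DMSO final) at 28C until 120 hpf, then scored by brightfield for body axis defects.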

The nature of assay [13]: Tanguay_ZF_120hpf_EYE_legacy: (Legacy) Oregon State University Tanguay Lab 120 Hour Post-fertilization zebrafish Assay for Eye Malformation (AID 2283636).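 Also: binary presence or absence of eye malformation scored by brightfield in 120 hpf larvae.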 The gist of the method:
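Dechorionated wild-type Tropical 5D zebrafish embryos were exposed statically from 6 hpf, one per well, to 120 hpf at 28C in sealed, foil-covered plates with 0.64% DMSO. Eye malformation was scored present/absent by brightfield microscopy against DMSO controls.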

Assay [14] can be described thus: Tanguay_ZF_120hpf_JAW_legacy: (Legacy) Oregon State University Tanguay Lab 120 Hour Post-fertilization zebrafish Assay for Jaw Malformation (AID 2283638).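 As to AC50: active means more embryos with jaw malformation than DMSO controls.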 A digest of the protocol:
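Tropical 5D wild-type embryos, dechorionated with pronase at 4 hpf, were placed singly per well at 6 hpf and statically exposed at 28C until 120 hpf (0.64% DMSO final). Jaw malformation scored as present/absent by brightfield microscopy at 120 hpf, analyzed relative to DMSO.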

Assay [15] can be described thus: Tanguay_ZF_120hpf_OTIC_legacy: (Legacy) Oregon State University Tanguay Lab 120 Hour Post-fertilization zebrafish Assay for Otic Vesicle Malformation (AID 2283639). A digest of the protocol:
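Embryos from 5D wild-type adults exposed in plates; DMSO 0.64% v/v final. Sealed, light-protected, 28C, static to 120 hpf. Otic vesicle malformation recorded as binary endpoint; gain-of-signal fitted vs DMSO.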

The nature of assay [16]: Tanguay_ZF_120hpf_PE_legacy: (Legacy) Oregon State University Tanguay Lab 120 Hour Post-fertilization zebrafish Assay for Pericardial Edema (AID 2283640).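 As to AC50: potency for increased incidence of pericardial edema versus DMSO baseline.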 The gist of the method:
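Tropical 5D wild-type zebrafish embryos were exposed statically to 120 hpf at 28C, sealed and foil-covered, in 0.64% DMSO final. Pericardial edema was scored present/absent by brightfield microscopy; dead embryos were not scored.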

A short description of assay [17]: Tanguay_ZF_120hpf_BRAI_legacy: (Legacy) Oregon State University Tanguay Lab 120 Hour Post-fertilization zebrafish Assay for Brain Malformation (AID 2283641). The gist of the method: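 Tropical 5D wild-type zebrafish embryos were exposed statically in sealed, foil-covered plates at 28C until 120 hpf, with 0.64% (vol/vol) final DMSO. Brain malformation was scored present/absent by brightfield microscopy, relative to DMSO baseline.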

Assay [18] is described as follows: ATG_XTT_Cytotoxicity: Cytotoxicity Assessment in the Attagene TRANS-FACTORIAL HepG2 Assay (AID 2283584). The gist of the method: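 HepG2 human liver cells, transiently transfected with multiple GAL4-UAS reporter units, were dosed and read at 24 h by XTT as cell number. Loss of signal was fitted relative to DMSO negative control baseline.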
Assay [19] in a line: Tanguay_ZF_120hpf_MORT_legacy: (Legacy) Oregon State University Tanguay Lab 120 Hour Post-fertilization zebrafish Assay for Mortality (AID 2283633).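 As to AC50: fitted as increase in binary mortality versus DMSO negative control.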 A digest of the protocol:
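Dechorionated Tropical 5D wild-type zebrafish embryos, one per well from 6 hpf, were statically exposed at 28C in the dark until 120 hpf (0.64% DMSO final). Mortality was scored as present/absent by brightfield microscopy, fitted positively versus DMSO.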

Assay [20] can be described thus: Tanguay_ZF_120hpf_SNOU_legacy: (Legacy) Oregon State University Tanguay Lab 120 Hour Post-fertilization zebrafish Assay for Snout Malformation (AID 2283637). A digest of the protocol: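 Tropical 5D wild-type zebrafish embryos, dechorionated with pronase at 4 hpf, were exposed singly from 6 hpf to 120 hpf statically at 28C in 0.64% DMSO. Snout malformation was scored present/absent by brightfield microscopy, fitted against DMSO.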

For `Cc1ccc2oc(CN(Cc3ccccc3)C(=O)Nc3c(F)cc(F)cc3F)c(-c3ccc(Cl)cc3)c2c1`, the compound was called inactive in assay [1], in [2], in assay [3], in assay [4], in assay [5] and in assay [6]. Besides, the call in assay [7], in assay [8], in assay [9], in [10], in assay [11] and in assay [12] was inactive. The compound was classed as inactive in assay [13], in assay [14], in assay [15], in [16] and in [17].
In the case of `O=C(OCCCCCCOC(=O)c1ccccc1)c1ccccc1`, the result in assay [1], in [2], in [18], in assay [7], in assay [8] and in assay [10] was inactive. For the same compound, the compound was classed as inactive in assay [19], in [11], in assay [12], in assay [14] and in [16].
In general, AC50 refers to the midpoint of the concentration-response curve, whichever way the signal moves. Regarding `CCCCCCCCOC(=O)c1cc(O)c(O)c(O)c1`, the compound was called inactive in assay [1], in assay [2], in [11], in assay [12], in assay [13] and in assay [14]. Moreover, the call in assay [15], in assay [16] and in assay [17] was inactive. The AC50 in assay [3] was 27.6 µM (active); in [4] it was 50 µM (active); in [5] it was 67.9 µM (active); in assay [6] it was 36.8 µM (active); in assay [7], 32.9 µM (active); in assay [8], 63.3 µM (active). Further, the AC50 is 42.6 µM (active) in assay [9], 62.6 µM (active) in [10] and 8.13 µM (active) in assay [19].
On to `O=C1CCC(C2CCCCC2)CC1`, for which the call in assay [1], in assay [2], in [3], in assay [4], in assay [5] and in assay [6] was inactive. The compound was called inactive in assay [7], in assay [8], in assay [9], in assay [10], in [11] and in [12]. In addition, the result in assay [13], in assay [20], in assay [14], in [15], in assay [16] and in assay [17] was inactive.
Regarding `Clc1ccccc1C(c1ccccc1)(c1ccccc1)n1ccnc1`, the outcome in [1], in assay [3], in assay [5], in assay [6], in [8] and in [9] was inactive. Further, the compound was called inactive in assay [13] and in assay [15]. The AC50 in [2] is 70.7 µM (active); in [3] it was 58.2 µM (active); in assay [4], 64.8 µM (active) and 19 µM (active); in assay [5], 81.9 µM (active); in assay [6], 74.1 µM (active); in assay [7], 34.5 µM (active) and 15.3 µM (active). In addition, the AC50 is 86.2 µM (active) in assay [8]; 85.1 µM (active) in assay [9]; 60.2 µM (active) and 16.6 µM (active) in [10]; 14.6 µM (active) in assay [11]; 14.8 µM (active) in assay [12]; 1.2 µM (active) in assay [14]. In addition, the values for the AC50 in assay [16] and in [17] were 24.8 µM (active) and 87.3 µM (active), respectively.
